Data: publication PMC5540273 (PLoS ONE, 2017)

These compounds were tested on HPK1. Conditions: concentration: 1 μM, replicates: in singlicate; n = 1.
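Note: KINOMEscan kinase panel screen.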

Row | SMILES | %Inh [%]
1 | COc1cccc(-c2cc(-c3c[nH]nc3-c3ccccn3)ccn2)c1 [GW680338] | 25
2 | COc1cc2ncnc(Nc3ccc4nc(-c5ccccc5)[nH]c4c3)c2cc1OC.Cl [GW282450] | 1
3 | COC(=O)c1c(-c2ccccc2)c2cc(C(=O)O)ccc2c(=O)n1Cc1ccccc1 | 0
4 | Cc1cccc(-c2nc(Nc3ccncc3)c3ccccc3n2)n1 [GW855857] | 9
5 | Cc1cccc(-c2nc(-c3ccc(S(C)(=O)=O)cc3)sc2-c2ccnc(NCCc3ccccc3)c2)c1 | 11
6 | CN(C)CCN(C)C(=O)c1cc(-c2ccncc2)c(-c2ccc(Cl)c(O)c2)o1.Cl.Cl [SB-710397] | 46
7 | Cc1nnc(-c2ccc3occ(-c4ccc(S(C)=O)cc4)c3c2)[nH]1 (stereo not drawn) | 0
8 | COc1cc2nccc(Nc3ccc(NC(=O)c4ccc(C)cc4)c(O)c3)c2cc1OC.Cl [GW440132] | 24
9 | Cc1cccc(-c2cc(Nc3ccncc3)c3ccccc3n2)n1 [GSK223675] | 12
10 | Cn1ccc2ncnc(Oc3ccc(Nc4nc5ccccc5[nH]4)cc3)c21 | 0
11 | Cc1cc(NCC(c2ccccc2)c2ccccc2)nc(NCc2ccc(C(F)(F)F)cc2)n1 [GW497681] | 23
12 | Cc1cccc(-c2nc(C)cc(Nc3ccncc3)n2)n1 [GSK257997] | 34
13 | Cl.c1ccc(-c2n[nH]cc2-c2ccnc(-c3ccc(CN4CCOCC4)cc3)c2)nc1 [GW776245] | 64
14 | Cc1ccc(NC(=O)Nc2cc(C(C)(C)C)nn2-c2ccccc2)cc1 [GSK1014915] | 25
15 | CC1=C(C(=O)Nc2cc3cn[nH]c3cc2F)C(c2ccc(C(F)(F)F)cc2)CC(=O)N1 (stereo not drawn) [GSK429286] | 29
16 | Nc1nc(-c2nccs2)c(-c2ccnc3ccccc23)s1 [GW693542] | 30
17 | COc1ccc(C2=C(Nc3cccc(C(=O)O)c3)C(=O)NC2=O)cc1 [SB-390765] | 0
18 | O=C(O)COc1ncnc2cc(-c3ccc4[nH]ncc4c3)sc12 | 7
19 | Cc1cccc(-c2nc(Nc3cccc(C(N)=O)c3)c3ccccc3n2)n1 [GW876019] | 36
20 | CC(C)(C)c1ccc(C(=O)Nc2cn3cc(-c4cccnc4)ccc3n2)cc1 | 11
21 | COc1ccccc1CNC(=O)c1cc(C(=O)c2ccccc2C)c[nH]1 [GSK364507] | 26
